# WT yeast gro inh – growth inhibition of WT yeast, mitochondrial fusion screen | AID 1362 | mitochondrial fusion phenotypic screen, WT strain | inhibition, % at 10 µM | actives 2.1% (n = 190,000); in the data active means inhibition above about 58%; tested in S. cerevisiae
# PERK inh – human PERK inhibition, primary cell-based screen. CHO PERK-DD fusion, SEAP luminescence translation reporter. inhibition, % at 5.6 µM. Q9NZJ5. actives 0.17% (n = 220,000);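 active means inhibition above the mean inhibition of all tested compounds plus 3 SD, set separately per screening campaign, cut at about 2.9% in these data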;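 further: PERK kinase domain activated by AP20187 dimerizer at 100 nM; 0% = DMSO with dimerizer and 100% = rapamycin at 8.4 µM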
# Arbovirus anti – arbovirus infection inhibition. arbovirus infection cell-based antiviral screen. inhibition, % at 10 µM. actives 0.37% (n = 200,000). AID 1251; in the data active means inhibition above about 30%
# ROMK primary – modulators of human ROMK potassium channel. P48048. Tet-inducible ROMK, thallium flux fluorescence; actives lie on both sides. B-score at 10 µM. actives 2% (n = 130,000);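 active means signal ratio slope over the read window, or its plate-corrected B-score, at least 3 SD from the plate mean, either direction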;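 further: B-score of the F/F0 ratio slope over 7 to 12 s after thallium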
# Target sequence (P48048 whole entry, looked up): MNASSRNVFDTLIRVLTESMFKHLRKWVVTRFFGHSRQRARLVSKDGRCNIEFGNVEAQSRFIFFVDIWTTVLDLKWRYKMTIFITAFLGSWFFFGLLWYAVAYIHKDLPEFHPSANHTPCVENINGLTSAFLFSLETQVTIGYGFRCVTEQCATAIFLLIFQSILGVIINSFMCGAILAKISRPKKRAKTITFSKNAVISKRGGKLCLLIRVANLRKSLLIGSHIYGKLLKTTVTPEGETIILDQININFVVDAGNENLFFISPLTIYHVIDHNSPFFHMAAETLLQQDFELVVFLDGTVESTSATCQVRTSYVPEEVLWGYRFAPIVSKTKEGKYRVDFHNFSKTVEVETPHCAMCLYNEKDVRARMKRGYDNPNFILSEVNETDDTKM
# Starred values were filed as active, the others as inactive; . = not tested or not shown. Rows were chosen to be rich in hits. Some 3.3% of all compounds tested hit in one or more screens of this group.
SMILES,WT yeast gro inh,PERK inh,Arbovirus anti,ROMK primary
COC(=O)c1ccc(C)c(-n2c(C)cc(C=O)c2C)c1,10,0,-5,0.97
O=C(Nc1nc(-c2ccccc2)cs1)c1ccc(=O)[nH]c1,-4,1,38*,-0.15
O=C1CC(c2ccc(F)cc2)CC(O)=C1C1NCCc2ccccc21 (stereo not drawn),-7,-2,2,.
OCC1(Cc2ccccc2)CCN(Cc2ccc(C(F)(F)F)cc2)CC1,21,1,-13,-1.9
CCOC(=O)COc1ccc2ccccc2c1/C=C/[N+](=O)[O-],86*,-1,-32,-1.7
COC(=O)c1cccc(NC(=O)CSc2nc3cccnc3n2C)c1,-14,0,1,-3.4*
COc1cccc(CN(C(=O)Cc2c[nH]c3ccccc23)C(C(=O)NC2CCCCC2)c2ccc(C)o2)c1 (stereo not drawn),16,-1,-18,-0.53
Cc1c(C#N)c(N=CN(C)C)c(C(=O)c2ccc(Br)cc2)n1-c1ccc(Cl)cc1,61*,-1,-7,-0.24
COc1cccc(C2CC(c3ccc(Cl)cc3Cl)Nc3nc(N)nn32)c1 (stereo not drawn),-13,-1,41*,1.2
O=C(Nc1ccc(F)cc1)Nc1ccccc1C(=O)NCCN1CCNC1=O,.,0,.,.
CCOC(=O)C(NC(=O)c1cccc(Cl)c1)(OCc1ccc(F)cc1)C(F)(F)F (stereo not drawn),26,0,49*,.
O=C(CN(C(=O)c1ccccc1Cl)N1C(=O)CCCC1=O)c1ccc(Cl)cc1,8,1,-1,-0.52
C=C(C)CNC(=S)Nc1cccc(S(=O)(=O)NC2=NCCC2)c1,-12,0,6,0.079
CCOCCOC(=O)c1cccc(NC(=O)OCC)c1,.,0,-5,.
Cc1ccc(S(=O)(=O)N(C)CCCC(=O)NC(C)(C)CO)cc1,15,1,-1,-0.022
Cc1cc(N2CCN(C)CC2)nc2ccc(NC(=S)N3CCC4(CC3)OCCO4)cc12,8,1,-2,0.74
COc1ccc2nc(NC(=O)CN(c3ccc(C)cc3)S(=O)(=O)c3c(C)nn(C)c3C)sc2c1,69*,-1,-2,-1.3
CCCCN(CC(=O)NCc1ccc(F)cc1)C(=O)c1ccco1,8,-1,-1,-0.044
COc1ccc(CCN(Cc2cc3cc(C)cc(C)c3nc2Cl)C(=O)C2CC2)cc1,68*,1,9,-0.055
CCNC(=S)N/N=C/c1cccc(/C=N/NC(=S)NCC)c1,2,0,-3,0.36
Cc1cn2c(N)c(/C=C3\C=Nc4ccccc43)c(=O)nc2s1,.,1,.,.
CCOC(=S)SCC(=O)Nc1nc(-c2ccc(Br)cc2)cs1,74*,1,-27,0.12
O=C(CSc1ccc(-c2cccc([N+](=O)[O-])c2)nn1)N1CCCCCC1,-32,1,-4,-0.58
CC(C)CNC(=O)c1oc2ccccc2c1COc1ccccc1,63*,0,4,0.079
CCN(CC)CCCn1c(=S)[nH]c2ccccc2c1=O,3,1,5,.
SMILES,WT yeast gro inh,PERK inh,Arbovirus anti,ROMK primary
Cc1c(-c2cccs2)[n+](=O)c2c(n1[O-])CCCCC2,58*,0,2,-0.53
COc1ccc(NC(=O)C2=Cc3ccccc3OC2)cc1,-5,1,7,0.26
CCOC(=O)C1=C(NC(=S)NC(=O)c2ccccc2)c2ccccc2CC1C(C)C (stereo not drawn),78*,0,5,.
CCOc1ccc(NC(=O)CN2C(=O)CSC2=O)cc1,-23,0,1,0.33
COC(=O)CNC(=O)C(Cc1ccccc1)NS(=O)(=O)c1ccc2c(c1)c(=O)n(C)c(=O)n2C (stereo not drawn),-5,1,-2,-0.28
Cc1ccc(C2C(C(=O)c3cccs3)=C(O)C(=O)N2CCN2CCOCC2)o1 (stereo not drawn),-4,1,-2,.
Cc1ccc(NC(=O)COc2cccc(/C=C3\SC(=S)N(CCC(=O)O)C3=O)c2)cc1Cl,.,1,.,.
OC1CCN(c2cc(-c3ccccc3)nc3cc(-c4ccc(F)cc4)nn23)CC1,-16,0,0,0.3
O=C(Cn1nc([N+](=O)[O-])nc1Br)NC(c1ccccc1)c1ccccc1,4,1,11,.
Cc1ccc(C(=O)Nc2cc(Cl)ccc2N2CCCCC2)s1,68*,0,1,-0.43
CCCn1c2c(c(O)c(C(=O)Nc3ncccc3C)c1=O)CCCC2,-2,0,-22,.
O=C(/C=C/c1ccc(N2CCC(c3ccccc3)=N2)cc1)c1ccccc1,9,2,-13,-4.4*
NNC(=O)c1[nH]c2ccc(Cl)cc2c1-c1ccccc1,.,1,.,.
COc1ccc(/C=N/Nc2nc(-c3ccc(Cl)cc3)cc(C(F)(F)F)n2)cc1OC,63*,0,5,.
COc1ccc(-c2n[nH]c(C(F)(F)F)c2-c2cc3ccccc3o2)c(O)c1,94*,0,-28,.
Cc1cc(C)c(S(=O)(=O)NC2CCN(Cc3ccccc3)CC2)c(C)c1,.,1,.,.
CN1N=C(C(C)(C)C)CC1=O,.,3.4*,.,.
COc1ccc(C(=O)N/N=C(\c2ccccc2)c2ccccn2)cc1,68*,-1,-26,0.73
O=S(=O)(c1ccc(Cl)c(NC(=S)Nc2ccccc2N2CCOCC2)c1)N1CCOCC1,10,1,6,-0.00031
CC(NC(=S)Nc1cccc(C(F)(F)F)c1)C(C)(C)C (stereo not drawn),70*,1,-15,-1.2
O=C(CSc1ncn[nH]1)NCc1ccccc1,89*,0,12,.
Cc1csc2c(N3CCC(C(=O)O)CC3)ncnc12,.,1,.,-0.59
C=C(C)C1CC=C(C)/C(=N\NC(=O)CCc2ccccc2)C1 (stereo not drawn),-3,1,3,.
CCOC(=O)c1c(C)[nH]c(N=Nc2ccc(C)cc2C)c1C,7,-1,-9,.
CCOC(=O)C1(CCc2ccccc2)CCN(Cc2ccc(OC)cc2)CC1,40,0,6,-0.037
SMILES,WT yeast gro inh,PERK inh,Arbovirus anti,ROMK primary
CSc1nc(Cl)c(Cc2ccc(OC(C)C)cc2)c(N(C)C)n1,63*,0,27,.
COc1ccc(C(O)(C(=O)NNc2ccc(C)cc2)c2cccs2)cc1 (stereo not drawn),0,0,-35,0.37
COc1ccccc1NC(=O)c1cccc(NC(=O)c2ccco2)c1,74*,-1,-7,.
NC(=O)NC(=O)COC(=O)/C=C/c1cccs1,.,2,.,-0.87
O=[N+]([O-])c1cccnc1N1CCC(c2cc(-c3ccc(Cl)cc3)n[nH]2)CC1,72*,-1,-45,0.11
CCOC(=O)C1CCN(S(=O)(=O)c2c(C)n[nH]c2C)CC1,67*,0,1,.
Cc1cc(C)n(C(=O)C23CC4CC(CC(C4)C2)C3)n1,-4,1,8,.
COc1ccc(NC(=S)NCCc2ccccc2OC)c(OC)c1,37,0,11,0.58
CSc1ncccc1C(=O)Nc1nc2ccc(Oc3ccccc3)cc2s1,40,1,-8,-0.014
Oc1[nH]c2ccccc2c1N=Nc1ccc(F)cc1,-11,1,1,.
FC(F)Oc1ccc(NC(=S)NCc2ccccc2)cc1Cl,58*,1,-19,-1.1
O=c1oc2cc(Oc3c([N+](=O)[O-])cc(C(F)(F)F)cc3[N+](=O)[O-])ccc2c2c1CCCC2,62*,1,3,0.33
COCCNC(=O)/C(C#N)=C/c1ccc(C(=O)O)cc1,-9,1,7,-0.5
C/C(=N\NC(N)=S)c1ccc(-n2ccnc2)cc1,.,1,.,.
O=C(Nc1ccccc1C(=O)O)c1ccc(Br)c(S(=O)(=O)NCc2ccccc2)c1,-22,1,31*,-0.038
Cc1ccc(NC(=S)NC(C)CCc2ccccc2)cc1C (stereo not drawn),68*,0,-30,-1.8
FC(F)Oc1ccccc1NC(=S)Nc1cccnc1,5,1,-1,0.96
